High-throughput results from PubChem.
Jurkat NFkB inh – inhibitors of the PMA/ionomycin-induced NF-kB reporter in Jurkat cells; inhibition, % at 4 µM; PMA/ionomycin-induced NF-kB luciferase reporter, luminescence; 330,000 compounds, 0.53% hits; AID 435003; in the data active means inhibition above about 50%
CFTR F508del cor – CFTR F508del correction in bronchial cells. CFBE cells, YFP halide quenching; stimulated with forskolin plus potentiator P3; % fluorescence drop versus neutral controls. activity (quench increase), % at 7.58 µM. 350,000 compounds, 0.36% hits;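 active means mean added fluorescence quench of at least 8% versus neutral control, with both replicates also reaching 8%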;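 further: cells transiently co-express mutant CFTR-F508del with the halide-sensitive YFP; corrector assay measuring rescue of mutant channel to the surface after 24 h compound exposure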
697 NFkB inh – lowers PMA/ionomycin-induced NF-kB signal in 697 B cells; 697 B-cell NF-kB luciferase reporter, 16 h; inhibition, % at 4 µM; 330,000 compounds, 0.33% hits; in the data active means inhibition above about 35%
HIF activator – HIF pathway transcriptional activation; U2OS HRE-luciferase reporter, luminescence; normalized: DMSO 0%, desferrioxamine 100%; activation, % at 7.5 µM (by protocol); 300,000 compounds, 0.32% hits; AID 1910;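 active means mean activation of at least 10% of the iron chelator positive control signal, with at least half of replicates also reaching 10%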
Jurkat NFkB conf – inhibitors of the PMA/ionomycin-induced NF-kB reporter in Jurkat cells, retest; shares compounds with Jurkat NFkB inh; Jurkat NF-kB luciferase, 16 h; inhibition, % at 4 µM; 2,700 compounds, 27% hits; AID 435020;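 active means inhibition reaching about 45% at 4 µM in either replicate, limit read from the data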;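 further: plate controls were PMA/ionomycin stimulated DMSO wells for no effect and unstimulated DMSO wells for full effect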
Starred values were filed as active, the others as inactive; . = not tested or not shown. An excerpt weighted towards active compounds, which were near 0.93% of everything screened.

SMILES	Jurkat NFkB inh	CFTR F508del cor	697 NFkB inh	HIF activator	Jurkat NFkB conf
Nc1ccc(CCN2CCN(c3cccc(C(F)(F)F)c3)CC2)cc1	60.4*	-0.4	-11.1	0.0	12.7
CCCCCC(=O)N[C@@H](c1ccccc1)[C@@H](O)C(=O)O[C@H]1C[C@@]2(O)[C@@H](OC(=O)c3ccccc3)C3[C@](C)(C(=O)[C@H](O)C(=C1C)C2(C)C)[C@@H](OC1OCC(O)C(O)C1O)C[C@H]1OC[C@@]31OC(C)=O (stereo partly drawn)	40.9	-0.6	-20.1	1.3	.
CC/C=C/CC(=O)N[C@@H](c1ccccc1)[C@@H](O)C(=O)O[C@H]1C[C@@]2(O)[C@@H](OC(=O)c3ccccc3)C3[C@](C)(C(=O)[C@H](OC(C)=O)C(=C1C)C2(C)C)[C@@H](O)C[C@H]1OC[C@@]31OC(C)=O (stereo partly drawn)	65.9*	16.9*	-14.8	1.0	63.0*
COC(=O)[C@H]1[C@H](CO)[C@H]2Cn3c(ccc(-c4cccc(OC)c4)c3=O)[C@@H]1N2C(=O)c1ccccc1F	.	1.1	.	.	.
O=C1CNC[C@H]2[C@@H](c3ccc(Br)cc3)[C@H](CO)N12	.	-3.1	.	.	.
CCCCN=C[C@]12CCC(O)CC1(O)CCC1[C@@H]2CC[C@]2(C)[C@H](C3C=CC(=O)O3)CCC12O (stereo partly drawn)	94.3*	0.4	-54.1	-2.9	78.6*
CN(C)c1ccc(-[n+]2c(-c3ccccc3)cc(-c3ccccc3)cc2-c2ccccc2)cc1	99.4*	8.3*	-28.2	-0.4	62.1*
CCC(C)C(=O)N[C@@H](c1ccccc1)[C@@H](O)C(=O)O[C@H]1C[C@@]2(O)[C@@H](OC(=O)c3ccccc3)C3[C@](C)(C(=O)[C@H](OC(C)=O)C(=C1C)C2(C)C)[C@@H](O)C[C@H]1OC[C@@]31OC(C)=O (stereo partly drawn)	71.7*	10.6*	-6.0	-0.2	68.0*
CC(=O)O[C@@]12CO[C@@H]1C[C@@H](O)[C@@]1(C)C(=O)[C@H](O)C3=C(C)[C@@H](OC(=O)[C@H](O)[C@@H](NC(=O)c4ccccc4)c4ccccc4)C[C@@](O)([C@@H](OC(=O)c4ccccc4)C12)C3(C)C (stereo partly drawn)	64.8*	0.0	-26.8	-0.4	64.9*
O=C(O)[C@H]1[C@H](CO)[C@H]2Cn3c(ccc(-c4cccnc4)c3=O)[C@@H]1N2S(=O)(=O)c1ccccc1F	.	-0.2	.	.	.
O=c1c2ccccc2nc(/C=C/c2ccc([N+](=O)[O-])o2)n1-c1ccc(O)cc1	91.1*	-6.4	-221.4	-3.3	66.8*
C=C(C)[C@@]12OC3(c4ccccc4)O[C@@H]1C1[C@@H]4O[C@]4(CO)[C@@H](O)[C@]4(O)C(=O)C(C)=C[C@H]4[C@@]1(O3)[C@H](C)[C@H]2OC(=O)/C=C/C=C/c1ccccc1 (stereo partly drawn)	81.4*	.	-49.0	1.6	47.5
COc1ccc2c(c1)/C(=C/c1cnc[nH]1)C(=O)N2	55.0*	.	-181.6	9.9*	41.9
Nc1ccc(CCN2CCCC2)cc1	-4.0	0.4	0.0	1.2	.
CC=Cc1ccc2n(c1=O)C[C@@H]1[C@@H](CO)[C@H](C(=O)OC)[C@H]2N1CC1CCCC1 (mixture of isomers)	.	-2.3	.	.	.
C[C@]12CCC3C(CCC4=CC(O)CC[C@@]43/C=N/O)C1(O)CCC2C1=CC(=O)OC1 (stereo partly drawn)	95.3*	-2.9	-26.8	-4.2	79.2*
CCCNC(=O)N1[C@@H]2c3ccc(-c4ccccc4OC)c(=O)n3C[C@H]1[C@H](CO)[C@H]2C(=O)O	.	0.8	.	.	.
C[C@@H]1CN([C@@H](C)CO)C(=O)c2c(c3ccccc3n2C)-c2ccccc2CO[C@@H]1CN(C)C(=O)Oc1ccccc1	.	2.6	.	.	.
COC(=O)[C@]12OC[C@]34C([C@@H](O)[C@@H]1O)[C@]1(C)CC(=O)C(O)=C(C)[C@@H]1C[C@H]3OC(=O)[C@H](O)[C@@H]24 (stereo partly drawn)	65.8*	4.2	-30.0	20.8*	86.3*
COc1cccc(NP(=O)(Oc2ccccc2)Oc2ccccc2)c1	62.3*	.	-50.8	0.3	15.9
COC(=O)C[C@]1(C(=O)OC)CN(C#N)N(c2ccc(Cl)cc2)C12c1ccccc1-c1ccccc12	97.3*	.	-26.3	-3.5	76.5*
O=C(Nc1cccc(C(F)(F)F)c1)c1cccn(Cc2ccc3c(c2)OC(F)(F)O3)c1=O	1.1	.	8.1	0.3	.
COc1cc2c(cc1O)[C@@H]1Cc3ccc(OC)c(O)c3CN1CC2	58.1*	5.8	7.7	.	27.4
O=c1c2ccccc2nc(/C=C/c2ccc(O)cc2)n1-c1ccccc1O	5.6	-3.4	13.3	0.5	.
C/C=C(\C)C(=O)N[C@@H](c1ccccc1)[C@@H](O)C(=O)O[C@H]1C[C@@]2(O)[C@@H](OC(=O)c3ccccc3)C3[C@](C)(C(=O)[C@H](OC(C)=O)C(=C1C)C2(C)C)[C@H](O)C[C@H]1OC[C@@]31OC(C)=O (stereo partly drawn)	72.0*	5.7	1.6	-0.3	72.9*
SMILES	Jurkat NFkB inh	CFTR F508del cor	697 NFkB inh	HIF activator	Jurkat NFkB conf
COC(=O)[C@@H]1[C@@H](C(=O)OC)C2(c3ccccc3-c3ccccc32)N(c2ccc(Cl)cc2)N1C#N	38.6	.	-59.2	-4.1	.
O=C(Cc1cccnc1)N1CCCCN2[C@H](C1)[C@H](c1ccc(C#CC3CC3)cc1)[C@@H]2CO	.	-0.9	.	.	.
O=C(Cc1ccccc1)N1CCCCN2[C@H](CO)[C@H](c3ccc(C#CC4(O)CCCC4)cc3)[C@H]2C1	.	2.5	.	.	.
O=C(Cc1cccnc1)N1CCCCN2[C@H](CO)[C@H](c3ccc(/C=C/c4ccccc4)cc3)[C@@H]2C1	.	-1.3	.	.	.
O=C(Cc1ccccc1)N1CCCCN2[C@H](CO)[C@H](c3ccc(C#Cc4ccccc4)cc3)[C@@H]2C1	.	-1.2	.	.	.
O=C(Nc1ccc(C(F)(F)F)cc1)c1cccn(Cc2ccc3c(c2)OC(F)(F)O3)c1=O	54.1*	.	0.2	0.1	46.4
COc1ccccc1-n1c(/C=C/c2ccc(O)cc2)nc2ccccc2c1=O	-190.7	2.0	-168.0	0.5	-81.2
COc1cccc(NP(=O)(Oc2ccccc2Cl)Oc2ccccc2Cl)c1	24.4	3.8	-81.6	.	.
O=C1Nc2ccccc2/C1=C/c1cnc[nH]1	-21.5	-1.3	-35.6	-0.5	.
CC[C@@H]1C=CC=CC[C@H](C)[C@@H](O)[C@@H](C)C(=O)[C@H](C)[C@@H](O)[C@H](C)C(=O)[C@H](C)[C@@H](O)[C@H](C)C=CC(=O)O[C@H]2[C@@H](C)[C@@H](CC1)O[C@@]1(CC[C@@H](C)[C@@H](C[C@H](C)O)O1)[C@@H]2C	53.0*	.	17.3	0.5	34.7
COc1ccc(C[C@@H]2c3cc(O)c(OC)cc3CCN2C)cc1O	-8.0	0.6	-5.7	0.3	.
C[C@]12CC[C@H]3[C@@H](CC[C@]4(O)C[C@@H](O)CC[C@]34C=O)[C@@]1(O)CC[C@@H]2C1=CC(=O)OC1	98.3*	-2.8	-52.9	.	86.3*
